From PubChem BioAssay AID1159580 (chemical genetic matrix, 2015)
Where “and” joins values, the source holds several entries; their conditions need not be identical. Equal values may be shown once. Out of some 5,500 compounds screened, about 2,000 (36%) were called active. Not shown: some 18% with an inconclusive outcome. Rule as the data show it: active = normalized growth mostly below about 0.91 (no sharp cut-off); inconclusive = no clear call, values can overlap the other calls; inactive = mostly above about 0.92. The list shows a part of the results.

Test: chemical genetic growth profiling, strain panel (AID 1159580);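 also: tested at 20 µM; growth read once vehicle control cultures reached saturation at 30 °C; 1 = growth at the plate median or of vehicle wells; lower values mean less growth of the strain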
Settings: S. cerevisiae deletion strains, growth OD

Measured: normalized growth

C[C@@H]1C(=O)OC2[C@H](O)C34[C@@H]5OC(=O)[C@@]3(O[C@@H]3OC(=O)[C@H](O)[C@@]34[C@H](C(C)(C)C)[C@H]5O)[C@]21O (stereo partly drawn)
inactive: locus YAL013W, strain DEP1, active compounds read low 0.998 | locus YAL021C, strain ccr4, active compounds read low 0.952 | locus YAL026C, strain drs2, active compounds read low 0.978 | locus YAL030W, strain snc1, active compounds read low 0.973 | locus YBL061C, strain skt5, active compounds read low 0.975 | locus YBR009C, strain hhf1, active compounds read low 0.959 | locus YBR021W, strain FUR4, active compounds read low 0.983 | locus YBR023C, strain chs3, active compounds read low 0.986 | locus YBR171W, strain sec66, active compounds read low 0.974 | locus YBR229C, strain ROT2, active compounds read low 1 | locus YBR231C, strain swc5, active compounds read low 0.976 | locus YBR279W, strain paf1, active compounds read low 0.98 | locus YCL011C, strain gbp2, active compounds read low 0.972 | locus YCL016C, strain dcc1, active compounds read low 0.975 | locus YCL029C, strain bik1, active compounds read low 1.02 | locus YCL061C, strain MRC1, active compounds read low 0.96 | locus YCL069W, strain vba3, active compounds read low 0.976 | locus YCR088W, strain abp1, active compounds read low 0.983 | locus YDL005C, strain med2, active compounds read low 0.964 | locus YDL035C, strain GPR1, active compounds read low 1 | locus YDL040C, strain nat1, active compounds read low 0.975 | locus YDL074C, strain BRE1, active compounds read low 0.999 | locus YDL101C, strain DUN1, active compounds read low 1.01 | locus YDL134C, strain PPH21, active compounds read low 0.999 | locus YDL185W, strain tfp1, active compounds read low 1.02 | locus YDL192W, strain arf1, active compounds read low 1.01 | locus YDR001C, strain nth1, active compounds read low 0.973 | locus YDR069C, strain doa4, active compounds read low 0.983 | locus YDR101C, strain arx1, active compounds read low 1.01 | locus YDR137W, strain rgp1, active compounds read low 0.935 | locus YDR159W, strain sac3, active compounds read low 0.946 | locus YDR162C, strain NBP2, active compounds read low 0.987 | locus YDR195W, strain ref2 0.942 | locus YDR297W, strain sur2, active compounds read low 0.97 | locus YDR318W, strain mcm21, active compounds read low 1.01 | locus YDR334W, strain swr1, active compounds read low 0.976 | locus YDR335W, strain msn5, active compounds read low 0.965 | locus YDR388W, active compounds read low 1.01 | locus YDR392W, strain spt3, active compounds read low 0.949 | locus YDR502C, strain sam2, active compounds read low 1.03 | locus YEL003W, strain gim4, active compounds read low 0.961 | locus YEL037C, strain rad23, active compounds read low 0.976 | locus YEL061C, strain CIN8 (second series), active compounds read low 0.965 | locus YEL061C, strain CIN8, active compounds read low 0.992 | locus YER015W, strain faa2, active compounds read low 0.989 | locus YER016W, strain bim1, active compounds read low 0.975 | locus YER110C, active compounds read low 1.01 | locus YER111C, strain swi4, active compounds read low 0.964 | locus YER155C, strain BEM2 (second series), active compounds read low 1.02 | locus YER155C, strain BEM2, active compounds read low 1 | locus YER167W, strain BCK2, active compounds read low 0.996 | locus YFR010W, strain ubp6, active compounds read low 0.985 | locus YGL078C, strain dbp3, active compounds read low 1.01 | locus YGL086W, strain mad1, active compounds read low 1.03 | locus YGL167C, strain pmr1, active compounds read low 0.972 | locus YGL173C, strain kem1, active compounds read low 0.953 | locus YGL227W, strain vid30, active compounds read low 0.955 | locus YGL240W, strain doc1, active compounds read low 0.981 | locus YGL248W, strain PDE1, active compounds read low 1.01 | locus YGL253W, strain hxk2, active compounds read low 0.974 | locus YGR078C, strain PAC10, active compounds read low 1 | locus YGR135W, strain pre9, active compounds read low 1.02 | locus YGR252W, strain gcn5, active compounds read low 1.01 | locus YHR013C, strain ard1, active compounds read low 0.957 | locus YHR027C, strain rpn1, active compounds read low 0.987 | locus YHR030C, strain SLT2, active compounds read low 1 and 1.05 | locus YHR079C, strain IRE1 (second series), active compounds read low 1.02 | locus YHR079C, strain IRE1, active compounds read low 1.03 | locus YHR094C, strain hxt1, active compounds read low 1.01 | locus YHR129C, strain ARP1, active compounds read low 1 | locus YHR142W, strain chs7, active compounds read low 0.956 | locus YHR200W, strain rpn10, active compounds read low 1.01 | locus YIL066C, strain RNR3, active compounds read low 1 | locus YIL073C, strain SPO22, active compounds read low 1.06 | locus YIL125W, strain kgd1, active compounds read low 1.01 | locus YIR030C, strain dcg1, active compounds read low 1.02 | locus YJL092W, strain hpr5, active compounds read low 0.975 | locus YJL095W, strain BCK1 (second series), active compounds read low 0.955 | locus YJL095W, strain BCK1, active compounds read low 0.992 and 1.03 | locus YJL115W, strain asf1, active compounds read low 0.956 | locus YJL129C, strain trk1, active compounds read low 0.974 | locus YJL134W, strain LCB3, active compounds read low 1 | locus YJL154C, strain vps35, active compounds read low 0.977 | locus YJL164C, strain tpk1, active compounds read low 0.969 | locus YJL166W, strain qcr8, active compounds read low 0.992 | locus YJL168C, strain set2, active compounds read low 1.01 | locus YJL187C, strain SWE1 (second series), active compounds read low 1.01 | locus YJR043C, strain POL32, active compounds read low 0.994
